High-throughput results: PubChem, Broad Institute
PAX8 inh HTS: PAX8 transcriptional activity inhibition; RMG-I TPO-luciferase reporter, SteadyGlo, 24 h; inhibition, % at 12.6 µM; 360,000 compounds, 1.2% hits; AID 652154;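 active means mean replicate inhibition at least 60% with every replicate also reaching 60%; inconclusive means only one of the two criteria is met; inactive means mean below 60% and not all replicates reaching 60%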;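 further: luciferase light reporting Pax8 driven TPO promoter activity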
PGC1a acetyl inh: PGC1a acetylation modulation, inhibitor mode; U2OS PGC1a acetylation, AlphaScreen anti-acetyl-lysine; with virally co-expressed GCN5 acetyltransferase; inhibition, % at 15.6 µM; 350,000 compounds, 0.17% hits;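 active means every replicate shows inhibition of at least 40%; inconclusive means mean inhibition at least 40% but some replicate below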
Env fusion inh: HIV envelope-mediated fusion inhibition | HeLa-JRFL Env/CEM21 cell fusion, luciferase | inhibition, % at 12.3 µM | 360,000 compounds, 1.1% hits | AID 651610;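 active means mean replicate inhibition score of at least 50 and every replicate individually at or above 50; inconclusive means only one of the two criteria met; inactive means mean below 50 and not all replicates reaching 50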
F508del corr: correctors of CFTR F508del function in bronchial epithelial cells | 350,000 compounds, 0.36% hits | CFBE cells, YFP halide quenching; stimulated with forskolin plus potentiator P3; % fluorescence drop versus neutral controls | activity (quench increase), % at 7.58 µM;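 active means mean added fluorescence quench of at least 8% versus neutral control, with both replicates also reaching 8%; inconclusive means only one of the mean or replicate conditions met; inactive means mean below 8% and not both replicates reaching 8%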;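 further: cells transiently co-express mutant CFTR-F508del with the halide-sensitive YFP; corrector assay measuring rescue of mutant channel to the surface after 24 h compound exposure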
EWS-Fli block: EWS/Fli transcriptional activity inhibition; A673 NR0B1-luciferase reporter, viability-normalised; 350,000 compounds, 0.67% hits; AID 651661; inhibition, % at 12.6 µM;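 active means mean inhibition of at least 50% after viability correction, with every replicate also passing that limit; inconclusive means mean reaches 50% but only one of two replicates passes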;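 further: firefly luciferase signal divided by Alamar Blue viability fluorescence both relative to DMSO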
GSIS activator: primary screen for activators of insulin secretion dependent on glucose, INS-1E cells, GLuc reporter luminescence; INS-1E GLuc reporter insulin secretion, 2-3 h; 370,000 compounds, 0.61% hits; activation, % at 16.6 µM;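 active means lowest replicate activation of at least 40%, so every replicate reaches that level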
Numbers stand for hits; n = inactive; u = inconclusive; x = no result given; ! = not confirmed by another sample; [ ] = remark or other dose. This is a sample that favours compounds with a hit; in the whole collection about 2.7% have one here.

SMILES	PAX8 inh HTS	PGC1a acetyl inh	Env fusion inh	F508del corr	EWS-Fli block	GSIS activator
COc1ccc2c3c([nH]c2c1)[C@@H](CO)N(S(C)(=O)=O)CC31CN(C(=O)c2ccncc2)C1	x	n	x	n	n	n
COc1cc(C(=O)CSc2nccn2C)cc(OC)c1OC	n	n	n	n	n	n
COc1ccc(OC)c2nc3c(C(=O)NCCN(C)C)cccc3nc12	x	n	n	n	n	n
CCCN1C[C@@H](C)[C@@H](OC)CN(C)C(=O)c2ccc(NS(=O)(=O)c3cn(C)cn3)cc2OC[C@H]1C	n	n	n	n	n	n
CO[C@H]1CC[C@@H]2CCOc3ccc(C#N)cc3C(=O)N(C)C[C@@H](OC)[C@H](C)C(=O)N(C)C[C@H]1O2	n	x	n	x	n	n
CCN(C[C@@H]1[C@@H](c2ccccc2)[C@H](CO)N1CC1CC1)C(=O)c1ccccn1	n	n	x	n	n	n
Cc1csc(NC(=O)c2ccc(OCC3CCCO3)cc2)n1 (configuration not stated)	n	n	n	n	n	x
COc1ccc(-c2csc(NC(=O)c3ccccc3NS(=O)(=O)c3ccc(F)c(F)c3)n2)cc1	97	n	n	n	n	n
COc1cccc(S(=O)(=O)N2C[C@@H]3N[C@H](C2)C3c2ccc(/C=C/c3ccccc3)cc2)c1 (some centres not stated)	92!	n	x	n	n	n
CNC(=O)C[C@@H]1CC[C@@H]2[C@@H](COc3ccc(NC(=O)Nc4cccc(Cl)c4)cc3C(=O)N2C)O1	n	n	n	n	n	n
C[C@H]1CCCCO[C@@H](CN(C)C)[C@@H](C)CN([C@@H](C)CO)C(=O)c2cc(NC(=O)CCC(F)(F)F)ccc2O1	n	n	n	n	n	n
O=C(Nc1ccc(C(F)(F)F)cc1)Nc1ccc2c(c1)[C@H]1C[C@@H](CC(=O)N3CCc4ccccc4C3)O[C@@H](CO)[C@H]1O2	97.3	n	u	n	n	n
COc1ccc(-c2cc3nc(C)cc(N4CCN(C(=O)c5ccoc5)CC4)n3n2)cc1	n	n	n	n	n	n
C[C@@H]1CN([C@H](C)CO)C(=O)Cc2cc(NC(=O)Nc3cccc4ccccc34)ccc2O[C@H]1CN(C)CC1CCCCC1	n	n	n	n	n	n
C[C@H]1CN([C@@H](C)CO)C(=O)c2cc(C3=CCCC3)cnc2O[C@@H]1CN(C)Cc1ccc(C(=O)O)cc1	n	n	n	n	n	n
CN(C)/C=C/C(=O)c1ccc(N2CCN(c3ncc(C(F)(F)F)cc3Cl)CC2)cc1	x	n	x	x	x	x
CCOC(=O)c1cnn(CCOC(=O)c2cccs2)c1NC(=O)c1cccs1	x	x	n	x	x	n
Cc1ccc(C(=O)Nc2ccc3ncccc3c2)cc1	n	x	n	n	65.6	n
CCOC(=O)c1nn(-c2ccc(F)cc2)c2nc(Nc3ccccc3)cc(=O)n12	x	x	x	x	x	n
CCN1/C(=C\c2ccc3cc(C)ccc3[n+]2CC)Sc2cc(C)c(C)cc21	91	x	n	62	57	n
C[C@@H]1CN([C@H](C)CO)C(=O)c2cc(C3=CCCCC3)cnc2O[C@H]1CN(C)S(C)(=O)=O	x	n	n	n	n	n
C/C(=N/NS(=O)(=O)c1ccc(CC(C)C)cc1)c1ccncc1	n	n	65	n	n	n
COC(=O)[C@@H](CC(C)C)NS(=O)(=O)N(Cc1ccccc1)[C@@H](CC(C)C)C(=O)OC	n	n	55	n	n	n
Cc1cnc(NC(=O)CSc2nnc3ncccn23)s1	n	n	n	n	n	n
CCOC(=O)C1C(=O)OC(C)(C)C1C(CC)C(=O)c1c(C)cc(C)cc1C (configuration not stated)	n	n	76	n	n	n
SMILES	PAX8 inh HTS	PGC1a acetyl inh	Env fusion inh	F508del corr	EWS-Fli block	GSIS activator
NS(=O)(=O)c1ccc(CCNc2ncnc3sccc23)cc1	n	n	48.8	x	x	x
CNc1nc(-c2ccccc2)[n+](-c2ccc(C)cc2)s1	x	x	x	x	x	176
O=C(Cc1ccccc1)OC(COCc1ccccc1)C(=O)NCc1ccccc1 (configuration not stated)	n	n	n	n	n	x
C[C@H](CO)N1C[C@H](C)[C@@H](CN(C)C(=O)C2CCCCC2)OCCCC[C@H](C)Oc2ccc(NS(=O)(=O)c3ccc(Cl)cc3)cc2C1=O	87.7	n	n	n	n	n
COc1ccc(-c2csc(NC(=O)c3ccccc3F)n2)cc1	n	n	n	n	n	n
O=C(N/N=C/c1cccs1)C1COc2ccccc2O1 (configuration not stated)	x	n	n	x	x	x
COc1ccc(S(=O)(=O)N[C@H]2C=C[C@H](CC(=O)N3CCN(c4ccccc4)CC3)O[C@@H]2CO)cc1	n	n	59[16.7 µM]	n	n	n
COc1ccc(C(NC(=O)C2CCN(Cc3ccc(Oc4ccccc4)cc3)CC2)c2ccccc2C)cn1 (configuration not stated)	63	x	n	n	n	n
CC(C)C[C@H]1CNC(=S)N1C[C@H]1CCCN1C[C@H](Cc1ccc(O)cc1)N1C[C@H](Cc2ccccc2)N(CC2CCCCC2)C1=S	n	n	112	n	n	n
COc1ccc(NC(=O)C2CCCN2C(=O)Nc2cccc(F)c2)cc1 (configuration not stated)	n	n	n	9.7	n	n
CCCc1cc(C(=O)Nc2cc(C)nn2-c2ccccc2)no1	n	n	60	n	n	n
C[C@@H]1CN([C@@H](C)CO)C(=O)c2cc(-c3cccc(C(=O)N(C)C)c3)cnc2O[C@@H]1CN(C)S(=O)(=O)c1ccccc1	n	n	n	n	n	n
Nc1ccccc1Oc1ncc(C(F)(F)F)cc1Cl	x	46	x	n	n	n
CC1(C)CC(N2CCCCC2)=CC(=[N+]2CCCCC2)C1	75	n	n	n	n	n
CCc1nc(N2CCCCC2C(=O)O)c2oc3ccccc3c2n1 (configuration not stated)	n	n	n	n	n	n
